High-throughput results (PubChem BioAssay)
SSB-PriA inh: blocks PriA binding to SSB C-terminal tail. AID 1272365. AlphaScreen SSBct-PriA binding, biotinylated peptide. inhibition, % at 33 µM. 430,000 tested, 0.6% active; in the data active = inhibition mostly above about 37%, no sharp cut-off; inactive = mostly below about 20%;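 also: plate controls were negative control peptide for no effect and reference peptide for full effect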
Mtb FBA inh: inhibits M. tuberculosis FBA enzyme; P9WQA3; purified M. tuberculosis FBA, fluorescence read-out; inhibition, % at 1 µM; 360,000 tested, 2.3% active; AID 588726; in the data active = inhibition above about 27%;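 also: 0% = vehicle and 100% = reference inhibitor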
Mtb UGM inh: blocks M. tuberculosis UGM enzyme; P9WIQ1; purified UGM, fluorescence polarization probe displacement; inhibition, % at 10 µM; 320,000 tested, 0.06% active; in the data active = inhibition above about 10%, passing the limit was not always enough
GDH-TPI inh: counter-screen for M. tuberculosis FBA inhibitors: GDH-TPI coupled enzymes | GDH-TPI coupled enzyme counterscreen, NADH absorbance | AID 588335 | 360,000 tested, 1.2% active | inhibition, % at 4.8 µM; in the data active = inhibition above about 30%;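 also: 0% = DMSO wells and 100% = wells lacking the enzyme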
Mtb betalactam: beta-lactam sensitization of Mtb H37Rv. M. tuberculosis H37Rv growth with meropenem, percent inhibition. 330,000 tested, 0.27% active. inhibition, % at 25 µM. AID 434955; call rule not given here;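 also: growth measured after seven days incubation then overnight dye step; 0% = bacteria only wells and 100% = bacteria with antibiotic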
Rv3671c inh: inhibitors of M. tuberculosis serine protease Rv3671c. P9WHR9. inhibition, % at 5.96 µM. 320,000 tested, 0.048% active. AID 2606; in the data active = inhibition above about 38%;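 also: extracellular domain of Rv3671c used as enzyme; 0% = enzyme with DMSO and 100% = no enzyme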
Target sequence (P9WHR9 whole entry, looked up, the tested form may be a part): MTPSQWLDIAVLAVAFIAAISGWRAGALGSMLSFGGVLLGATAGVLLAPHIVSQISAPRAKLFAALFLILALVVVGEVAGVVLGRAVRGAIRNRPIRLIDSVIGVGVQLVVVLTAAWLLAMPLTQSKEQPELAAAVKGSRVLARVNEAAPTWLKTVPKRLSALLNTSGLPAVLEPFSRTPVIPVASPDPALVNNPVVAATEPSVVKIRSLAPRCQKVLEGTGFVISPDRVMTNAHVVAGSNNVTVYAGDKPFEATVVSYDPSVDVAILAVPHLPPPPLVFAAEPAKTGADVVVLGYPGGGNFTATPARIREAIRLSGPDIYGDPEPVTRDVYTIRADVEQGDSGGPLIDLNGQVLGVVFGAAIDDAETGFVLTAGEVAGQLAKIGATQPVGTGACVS
The depositor's hits bear a star; i = inactive; . = no result given; + = active, no number; ! = a repeat was not active. Shown are actives, neighbours in structure and some others; about 3.2% of the full set was active somewhere.

SMILES | SSB-PriA inh | Mtb FBA inh | Mtb UGM inh | GDH-TPI inh | Mtb betalactam | Rv3671c inh
Cc1ccc2nc(N(CCCN(C)C)C(=O)c3ccc4c(c3)CCCC4)sc2c1 | 26 | 2 | 2 | -1 | 92 | 0
Cc1nn(Cc2ccccc2)c(C)c1/C=N/NC(=O)c1ccncc1 | i | -5 | -2 | -6 | 99 | -2
CN(CCC#N)c1ccc(C=C(C#N)c2cccc(C(F)(F)F)c2)cc1 | . | -4 | . | . | . | .
O=C(Nc1ccc(F)cc1F)NC1(c2nc(-c3cccnc3)no2)CCCCC1 | -2 | . | . | . | . | .
CN(C)c1ccc(/C=N/NC(=O)c2cc(-c3ccc4c(c3)OCO4)n[nH]2)cc1 | i | 3 | 2 | 36* | . | 4
COCCCNC(=O)c1cc2c(=O)n3cccc(C)c3nc2n(C(C)C)c1=N | -3 | + | 1 | -1 | -4 | -1
COc1cc(NC(=O)c2cccnc2SC)cc(OC)c1OC | -6 | 3 | 0 | -2 | 0 | 0
C=CCOc1c2ccc(C(=O)NCc3ccc(OC)cc3)cc2nn1C | 2 | 15 | -1 | -2 | -13 | 0
COc1cccc(-c2c(C(=O)N/N=C/c3ccco3)nnn2-c2nonc2N)c1 | . | -1 | -2 | 33* | 2 | 1
OCC1(CCc2ccccc2)CCN(Cc2cc(Cl)ccc2O)CC1 | -3 | -1 | 1 | -4 | 0 | 0
CCc1cc(=O)[nH]c(-n2nc(C)cc2N)n1 | 93* | . | . | . | . | .
COc1ccc(-c2coc3cc(OCC(N)=O)ccc3c2=O)cc1OC | -19 | . | . | . | . | .
CCCN1CCCc2cc(CCNS(=O)(=O)c3ccc(NC(C)=O)cc3C)ccc21 | 70* | . | . | . | . | .
COc1ccccc1-c1nc(C#N)c(N2CCCCCC2)o1 | 34 | + | -1 | 15 | 3 | -6
Cc1ccc(S(=O)(=O)NC[C@H]2CCCN2c2ccccc2)s1 | 34* | . | . | . | . | .
Cc1cn2c3c(=O)n(Cc4ccc(Br)cc4)c(=O)n(C)c3nc2n1C | -12 | . | . | . | . | .
CCN(c1ccc(NC(=O)COC(=O)c2cc3ccccc3oc2=O)cc1)C(C)C | 54* | -1 | -5 | 4 | 70 | -8
COc1ccccc1C(=O)NNC(=S)NC(=O)c1cccs1 | . | 2 | 0 | 14 | 98 | 2
Cc1ccc(C)c(NC(=S)C(=C([O-])c2ccc(Cl)s2)[n+]2ccccc2)c1 | 9 | . | . | . | . | .
CCC(NC(=O)COc1cc2c(c3oc(=O)c(C)c(C)c13)CCC(C)(C)O2)C(=O)O (centres undefined) | 11 | + | 3 | 7 | 3 | 3
CCn1c(C=Nn2cnnc2)nc2ccccc21 | 2 | . | . | . | . | .
c1coc(-c2nc3ccccc3[nH]2)c1 | -5 | . | . | . | . | .
COc1ccc(-c2cnnc(NN=Cc3ccc(O)c(O)c3)n2)cc1 | 1 | . | . | . | . | .
Cc1csc(SCc2cc(=O)c(OC(=O)c3ccc(Cl)c([N+](=O)[O-])c3)co2)n1 | 4 | . | . | . | . | .
Cn1nccc1C(=O)NC1CCCc2c1cnn2-c1cc(F)cc(F)c1 (centres undefined) | -11 | + | -2 | 8 | 6 | -2
SMILES | SSB-PriA inh | Mtb FBA inh | Mtb UGM inh | GDH-TPI inh | Mtb betalactam | Rv3671c inh
COc1ccc2nc(NCc3ccccn3)sc2c1 | -2 | . | . | . | . | .
O=C(NCc1ccccn1)c1ccc(=O)oc1 | -3 | 8 | 0 | 38* | -2 | 0
Cc1ccnc2c1ccc1cccnc12 | 103* | -3 | . | 0 | . | .
COc1ccc(-c2c(-c3ccc4c(c3)OCO4)c3ccccc3n2C)cc1 | -4 | 18 | . | 7 | . | .
O=C(Nc1ccc2c(c1)OCO2)c1c[nH]c(=O)n(-c2ccc(F)cc2)c1=O | 38*! | -2 | 0 | 6 | 2 | 8
O=C(Nc1ccc2c(c1)CN(C(=O)c1cccs1)CC2)c1ccc(F)cc1 | 5 | . | . | . | . | .
COc1cc2c(cc1OC)-c1nc3ccccc3c(=O)n1C(C)(C)C2 | 1 | 5 | -1 | 39* | 91 | -12
COC(=O)C1=C(NC(=O)c2ccccc2I)CCS1 | 51* | . | . | . | . | .
COc1cccc(-c2c(C(=O)N/N=C/c3sccc3C)nnn2-c2nonc2N)c1 | i | -1 | -1 | 35* | 5 | 4
